About 8,600 (12%) of roughly 69,000 compounds showed an effect of 50% or more. The sample holds strong results, similar compounds and a random draw of the others, so the mix is not that of the screen.
tested on: Plasmodium berghei; assay: Screen against P. berghei liver stage (PbLuc), transformed with Luciferase, at 10uM; format: functional, HepG2; conditions: tested at 10 uM

SMILES	INHIBITION [%]
COCCN1CCCN(C(=O)NC(C)Cn2ccnc2)CC1 (stereo not drawn)	26.3
CC1CCCCN1C(=O)CCn1cnc2sccc2c1=O (stereo not drawn)	42.7
O=C(NCC1COCc2c(-c3ccncc3)nnn2C1)[C@H]1CCCO1 (stereo partly drawn)	-34.6
Cc1n[nH]cc1CNC1CCN(c2ccccc2)CC1	49.9
O=C(c1cn(-c2ccccc2Cl)nn1)N1CCSCC1	-28.8
CCn1ncc(CN2CCc3c(nc(-c4cccnc4)[nH]c3=O)C2)c1C	23.3
CC1(C)CN(C(=O)Nc2ccc(Cn3cccn3)cc2)CCO1	49.9
Cc1oc(C(=O)O)cc1S(=O)(=O)Nc1cc(Br)ccc1Cl	38.8
CC(C)(C)c1oc(C(N)=O)cc1CN1CCOC(C(F)(F)F)C1 (stereo not drawn)	22.5
O=C(CSc1nnc(N2CCOCC2)s1)NC(=O)Nc1ccccc1	-1
O=C(c1ccoc1)N1CCC(NCc2cccnc2)CC1	10.2
CC[C@H](C)[C@H](NC(=O)c1ccccc1-n1cnnn1)C(=O)OC	-14.2
CN(C)C(CNC(=O)CCNC(=O)OCC(F)(F)F)c1ccsc1 (stereo not drawn)	61.9
O=C(NC1CC1)c1cc(C2CCCN(Cc3ccccn3)C2)no1 (stereo not drawn)	-8.12
CNC(=O)C1CCCCN1C(=O)CCn1cnc2sccc2c1=O (stereo not drawn)	52.6
CCOCCC(=O)NCC(C)c1ccsc1 (stereo not drawn)	32
Cc1ccc(CN2CCCC(c3cncc(C)n3)C2)cn1 (stereo not drawn)	-6.3
NC(=O)CN1CCCC(C(=O)N2CCC(O)(c3ccccc3)CC2)C1 (stereo not drawn)	58.3
O=C(c1cnc(-c2ncccn2)s1)N1CCCC(n2cccn2)C1 (stereo not drawn)	21
O=C(CCn1cncn1)NCC1CCCC1	63.8
O=S(=O)(C1CC1)N1Cc2nccn2CC(Cn2cncn2)C1 (stereo not drawn)	68.3
CC(C)CN1CCCC(c2nc(O)c3cc(F)ccc3n2)C1 (stereo not drawn)	20.1
Cc1noc(CN2C[C@@H]3CC[C@H]2CN(C2Cc4ccccc4C2)C3)n1	30.9
CCN(C(=O)NCc1ccccc1OC(F)F)C(C)c1cccnc1 (stereo not drawn)	50.1

SMILES	INHIBITION [%]
CCc1nc(CN2CCN(C(=O)N3CCCCC3)CC2)cs1	-2.53
CCOC(=O)c1sc2ccsc2c1CNC(=O)C(C)OC (stereo not drawn)	17.8
Cc1c2ncn(CC(=O)NC(C)C)c(=O)c2nn1C	48.5
Cc1noc(C)c1CCC(=O)N1CCCN(Cc2cscn2)CC1	-5.51
COCC(C)(C#N)NC(=O)c1cn(-c2cccc(Cl)c2F)nn1 (stereo not drawn)	55.6
CC(C)n1cnnc1C1CCCN(S(=O)(=O)CC2CCCC2)C1 (stereo not drawn)	76.5
CSCc1cccc(S(=O)(=O)N2CCCCC2)c1	37.5
CC(C)CN1CCC2(C1)CN(S(=O)(=O)c1cn(C)cn1)C2	35.8
COC(=O)C1Cc2nc[nH]c2CN1Cc1ccc(Sc2ncccn2)o1 (stereo not drawn)	35.7
Cc1nc(C)n(CCC(=O)NCC2CCCOC2)n1 (stereo not drawn)	26.55
CC(C)(C)c1cccc(OCC(=O)NS(=O)(=O)c2cccnc2)c1	0.1
COCC1CN(C(=O)Nc2ccc(Cl)cc2Cl)CCO1 (stereo not drawn)	6.85
CCNc1ncc(C(=O)NC2CCC(n3cnnc3)CC2)cn1 (stereo not drawn)	37.7
CC(C)(C)c1nc(CC(=O)Nc2cnccc2O)cs1	52.5
O=C(N1CCCO1)[C@@]12CCO[C@@H]1CCN(C1CCCCC1)C2	13
O=C(O)C1(Cc2ccccc2F)CCCN(c2ncnc3[nH]ccc23)C1 (stereo not drawn)	23.5
CC(C)(O)CCc1ccc(C(=O)N2Cc3cnn(CCO)c3C2)cc1	73
NC(=O)C1CCN(C(=O)NC2CCc3cc(F)ccc32)CC1 (stereo not drawn)	17
CCc1ccc(C(N)c2cccc(S(C)(=O)=O)c2)cc1 (stereo not drawn)	48.1
COCCn1ccc2c(C(=O)Nc3nc4c(s3)CCC4)cccc21	79.2
Cc1nc(NCCC23CCCN2CCC3)cc(C2CCCNC2)n1 (stereo not drawn)	-59.5
CC(=O)NCC1CN(c2ccc3c(Cl)ccnc3c2F)CCO1 (stereo not drawn)	23.8
COCCN1CCN(CCCS(=O)(=O)N(C)C)CC1C (stereo not drawn)	66.7
Cc1ccc(OCCCNC(=O)NC(C)c2nncn2C)cc1 (stereo not drawn)	38.7

SMILES	INHIBITION [%]
CCOCc1nc2c(c(NC(COC)c3ccccn3)n1)CCNCC2 (stereo not drawn)	8.31
COCCc1ncc(CN2CCCC(C(=O)c3ccccc3)C2)cn1 (stereo not drawn)	36.8
COC(=O)c1sccc1S(=O)(=O)N1CCC(Oc2cccc(C)n2)CC1	21.8
CC(=O)N1CC[C@H]2OCC[C@@]2(C(=O)NCc2cnc(C)cn2)C1	42.1
CC(C)CC1SCC(=O)Nc2c1cnn2-c1ccccc1F (stereo not drawn)	13
CC(C)(C)c1oc(C(N)=O)cc1CN1CCCCC(N)C1 (stereo not drawn)	51.8
CCN(Cc1ccco1)C(C)c1nc(C(C)(C)C)no1 (stereo not drawn)	2.9
CN(CCNC(=O)NCc1ccsc1)C1CCCC1	-43.5
Fc1ccccc1-c1noc2c1CN(CC1CC1)CC2	55.4
Cc1noc(CCNC(=O)NCc2ccc(N3CCCCC3)cc2)n1	-95.7
O=C(c1ccc2nncn2c1)N1CCCC1c1noc(C2CC2)n1 (stereo not drawn)	15.1
CN(Cc1coc(-c2ccccc2)n1)C1CCCN(c2cccnn2)C1 (stereo not drawn)	24
c1ccc(OCc2noc(CN3CCN(C4CCCC4)CC3)n2)cc1	40.9
COc1ccc(C(=O)C2CCCN(Cc3cc(C)n[nH]3)C2)c(OC)c1 (stereo not drawn)	68.5
CCOCCn1c(=O)[nH]c2cc(C(=O)N(C)Cc3ccno3)ccc21	8.35
O=C(CCn1cccc1)NCc1ccc(CN2CCCCCC2)o1	37.4
O=C(CCSc1ccccc1F)NCc1cccnc1	-0.514
Cc1cc(C2CCCN(Cc3noc(Cc4ccccc4)n3)C2)n[nH]1 (stereo not drawn)	-10.8
Cc1cc(C)n(CC(C)CNC(=O)[C@@H](C)NC(=O)OC(C)(C)C)n1 (stereo partly drawn)	-45.8
COC(=O)c1ccc(CNCc2cn(C)nc2C)cc1	70.8
Cc1noc(C)c1S(=O)(=O)N1CCC(n2cccn2)CC1	-25.4
Cc1nc(CN(C)C(=O)c2cccc(CC3CCNCC3)c2)no1	34
CN(Cc1nc(C2CC2)no1)C(=O)c1cccc(CC2CCNCC2)c1	59.7
Cc1ccc2c(c1)CCC2NC(=O)N1CCC(C(N)=O)CC1 (stereo not drawn)	10.1

SMILES	INHIBITION [%]
COc1ccc(CC(=O)N2Cc3nccn3CC(CN(C)C)C2)cc1 (stereo not drawn)	6.72
COC[C@@]12CC[C@@H](N3CCOCC3)C[C@H]1CCN(c1ncccn1)C2	53.5
O=C(CN1CCOCC1)N1CCC(c2cc(N3CCCC3)ncn2)CC1	-85.6
O=C(c1cnn2c1OCCC2)N1CCC2(CC1)OCCO2	-14.2
N#Cc1c(N2CCOCC2)nsc1-c1cccnc1	-31.3
CCc1nc(C2CCCN2C(=O)CCc2nc(C3CC3)no2)no1 (stereo not drawn)	-9.19
COc1ccccc1C1(CNCc2ccc([S+](C)[O-])cc2)CC1 (stereo not drawn)	1.41
Cn1cnnc1-c1ccnc(NCc2ccc(Br)cc2)c1	8.05
O=C(NCCNC(=O)C1Cc2cc(F)ccc2O1)C1CCCCC1 (stereo not drawn)	-0.529
CC(C(=O)NCCOc1ccc(F)cc1)n1cncn1 (stereo not drawn)	-44.3
COCCn1cncc1CN1CCC(C(C)=O)(c2ccccc2)CC1	50.7
CCn1cc(CNCc2ccc(C(=O)OC)cc2)c(C)n1	39.7
COC[C@@]12CC[C@@H](N3CCOCC3)C[C@H]1CCN(c1ccc(Cl)cn1)C2	16.7
CCOC(=O)[C@]12CCCN(Cc3cccs3)C[C@H]1CN(C(C)=O)C2	51.4
O=C(NC[C@]1(O)CN(Cc2ccccc2F)C[C@H]1O)c1cscn1	14.5
CNC(=O)N1Cc2cc(F)ccc2C2(CCN(C)CC2)C1	21.6
COC(=O)C1CCN(C(=O)Cn2ccc(-c3ccsc3)n2)CC1	-46.4
COC[C@@]12CC[C@@H](N3CCOCC3)C[C@H]1CCN(c1cnccn1)C2	-15.1
CC(O)CN1CCc2onc(-c3ccccc3F)c2C1 (stereo not drawn)	-10.9
Cc1ccc(C(CNCc2ccncc2)N2CCOCC2)s1 (stereo not drawn)	-33.2
CCCOc1ccc2c(c1)OCC(C(=O)NC(C)Cn1ccnc1)=C2 (stereo not drawn)	51
N#Cc1ccc(Cl)cc1N1CCC(OC2CCOCC2)CC1	35.2
O=C(NCCN1C(=O)c2ccccc2C1=O)c1scnc1Cl	19.4
CN(C)CC(=O)N1CCCC2(CCN(c3ccccc3)C2=O)C1 (stereo not drawn)	-4.82

SMILES	INHIBITION [%]
Cn1cnc(S(=O)(=O)N2CCCCc3ccccc32)c1	-0.613
Cc1ccc(OCc2nc(CNCCn3cccn3)cs2)cc1	-24.1
Cn1c2ccc(F)cc2c2ncn(CCCN(CCO)CCO)c(=O)c21	24.7
O=C1CC(NCc2ccncc2)CN1CCc1cccc(Cl)c1 (stereo not drawn)	44.8
COCCn1cc(C(=O)Nc2nc3c(s2)CCC3)c2ccccc21	45.5
Fc1ccc(CN2CCC(F)(F)C3(CCN(c4cnccn4)C3)C2)cc1 (stereo not drawn)	1.61
COc1cc(C(=O)N2CCCC(CNS(C)(=O)=O)C2)ccc1C (stereo not drawn)	7.12
CCN(CC)c1ncc(Cl)c(C(=O)NC2CCc3nccn3C2)n1 (stereo not drawn)	76.7
Cc1cc(F)ccc1-c1ccccc1CC1CNCCNC1=O (stereo not drawn)	71.2
O=C(N[C@@H]1CN(Cc2ccoc2)[C@@H]2CCCO[C@@H]21)C1CC1	11.2
COc1cc(-c2nc3c([nH]2)CCCNC3=O)cc(OC)c1OC	-34.8
Cc1cccc(C(C(=O)NCc2cc(C)[nH]n2)N(C)C)c1 (stereo not drawn)	3.69
O=C(c1ccc2nccn2c1)N1CCCC1c1noc(C2CC2)n1 (stereo not drawn)	52.3
CC(NC(=O)N(C)CCCOc1ccc(F)cc1)c1nncn1C (stereo not drawn)	-20
O=C(NCCCn1ccnc1)C1COCC(=O)N1Cc1ccccc1 (stereo not drawn)	38.3
CCN(Cc1ccoc1)C(=O)NC1CCN(C(=O)OC(C)(C)C)C1 (stereo not drawn)	1.93
Cc1cnc(C(=O)N2CCCCC2c2nc(C)cs2)cn1 (stereo not drawn)	-16
COCCOc1ccc(NC(=O)C2CC(=O)N(CC3CC3)C2)cn1 (stereo not drawn)	4.71
CN(C)C(=O)C1CCCN1CCCNC(=O)c1ccccc1Cl (stereo not drawn)	42.5
CN(CC(C)(C)O)C1CCCN(Cc2noc(C3CC3)n2)C1 (stereo not drawn)	25.1
Cc1noc(C)c1CCC(=O)N1CCCN(Cc2cccs2)CC1	52
CCn1cc(-c2n[nH]c(=O)n2-c2ccc(OC)c(OC)c2)c(C)n1	41.4

— ChEMBL document CHEMBL4513216, “Probing the Open Global Health Chemical Diversity Library for Multistage-Active Starting Points for Next-Generation Antimalarials” (ACS Infect Dis, 2020)
